Results on 36 compounds are retold here after the supplement of paper PMC12669797.

In one assay the test system is ES2. Nature of the assay: cell viability relative to DMSO control (MTS) (fraction of DMSO control); higher = more viable cells / less growth inhibition. As to conditions: 10 µM; 48 h. The method, boiled down:
(§1)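 A 367-compound […] library was tested at a final concentration of 10 µM on TOV-21G and ES2 clear cell carcinoma cells (5000 cells per well, 96-well plates, pre-grown 24 h), with control wells receiving vehicle only. Following 48 h of exposure, CellTiter 96 AQueous One Solution was used as the manufacturer directs. This MTS assay gives cell viability as a fraction of the vehicle control.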

The subject of the next assay is TOV-21G. Described as above. As to conditions: 10 µM; 48 h. The method, boiled down:
as §1

Structures are written as SMILES. “And” between values parts separate entries of the source, which are not always exact repeats. Equal values may be shown once. Where a name gives a salt, the structure may show the parent alone.

On to `CCCCCCCCCCC[C@@H](C[C@@H]1OC(=O)[C@H]1CCCCCC)OC(=O)[C@H](CC(C)C)NC=O` [orlistat], for which the values for the cell viability with ES2 and in the assay on TOV-21G were 1.08 and 1.14, respectively.

As to `COC(=O)Nc1nc2cc(C(=O)c3cccs3)ccc2[nH]1` [Nocodazole], the cell viability in the assay on ES2 was determined as 0.451; in the assay on TOV-21G, 0.464.

On to `O=c1c2ccccc2[nH]c(=S)n1CCN1CCC(=C(c2ccc(F)cc2)c2ccc(F)cc2)CC1` [Diacylglycerol kinase inhibitor II], for which the cell viability in the assay on ES2 was determined as 1.09; in the assay with TOV-21G it was 1.13.

Regarding `COC(=O)CNC(=O)C(=O)OC` [Dimethyloxalylglycine], the figures for the cell viability with ES2 and in the assay on TOV-21G were 1.23 and 0.917, respectively.

In the case of `COc1cc2nccc(Oc3ccc(NC(=S)NC(=O)c4ccccc4C)cc3)c2cc1OC` [PDGF receptor tyrosine kinase inhibitor V], the cell viability in the assay on ES2 was 0.874; with TOV-21G it was 0.525.

Regarding `N#CC[C@H](C1CCCC1)n1cc(-c2ncnc3[nH]ccc23)cn1` [Ruxolitinib], the figures for the cell viability in the assay on ES2 and with TOV-21G were 0.979 and 0.776, respectively.

Regarding `COc1ccc(Cn2ccc3ccc(C(=O)NO)cc32)cc1`, the cell viability in the assay on ES2 turned out to be 0.928; with TOV-21G, 0.919.

Regarding `O=S(=O)(c1cccc2cnccc12)N1CCCNCC1`, the cell viability is 0.979 in the assay on ES2 and 1.04 with TOV-21G.

`CCCCC(=O)Oc1ccccc1C(=O)O` [Valeryl salicylate]: the cell viability was 0.917 in the assay on ES2 and 1.01 in the assay with TOV-21G.

`CC(/C=C/C(=O)NO)=C\[C@@H](C)C(=O)c1ccc(N(C)C)cc1` [Trichostatin A]: the values for the cell viability with ES2 and in the assay with TOV-21G were 0.343 and 0.355, respectively.

For `NC(=O)c1ccc(-c2nc(-c3ccccn3)c(-c3ccc4c(c3)OCO4)[nH]2)cc1`, the cell viability in the assay on ES2 is 1.08 and 1.11; in the assay on TOV-21G it was 0.993 and 1.03.

`CCNCCCNCCCCNCCCNCC` [N1,N12-Diethylspermine (BESpm)]: the cell viability stood at 1 in the assay with ES2 and 0.731 with TOV-21G.

Turning to `Cc1c(C)c2c(c(C)c1O)CCC(C)(COc1ccc(CC3SC(=O)NC3=O)cc1)O2` (configuration not stated) [Troglitazone], the cell viability in the assay with ES2 is 0.835; in the assay with TOV-21G it was 1.26.

As to `CCOC(=O)C(C)(C)Oc1ccc(Cl)cc1` [Clofibrate], the cell viability with ES2 stood at 1.35; in the assay with TOV-21G, 1.03.

For `N#C/C(=C\c1ccc2oc(=O)[nH]c2c1)C(=O)c1ccc(O)c(O)c1`, the cell viability was found to be 0.972 with ES2 and 1.13 in the assay on TOV-21G.

`CN(C)CCCN1c2ccccc2Sc2ccc(Cl)cc21` [chlorpromazine hydrochloride]: the results for the cell viability in the assay with ES2 and in the assay with TOV-21G were 0.947 and 0.868, respectively.

With `CCCCCCCCCCC1=C(C)C(=O)C(OC)=C(OC)C1=O` [Decylubiquinone], the cell viability with ES2 came out at 1.02; in the assay with TOV-21G, 0.981.

With `CS(=O)(=O)CCNCc1ccc(-c2ccc3ncnc(Nc4ccc(OCc5cccc(F)c5)c(Cl)c4)c3c2)o1` [lapatinib], the cell viability was determined as 0.482 in the assay with ES2 and 4.68 with TOV-21G.

On to `Oc1nc(-c2ccc(C(F)(F)F)cc2)nc2c1CSCC2`, for which the results for the cell viability in the assay on ES2 and in the assay with TOV-21G were 0.961 and 1.1, respectively.

With `O=C(NCCCCCCNC(=O)ON=C1CCCCC1)ON=C1CCCCC1`, the cell viability came out at 1.3 in the assay with ES2 and 0.996 in the assay on TOV-21G.

As for `O=C1Nc2ccc(I)cc2/C1=C\c1cc(Br)c(O)c(Br)c1` [RAF1 kinase inhibitor I], the cell viability in the assay on ES2 stood at 1.1; in the assay on TOV-21G, 1.03.

Consider `Fc1ccc(Cl)cc1-c1nc(Nc2ccncc2)c2nccnc2n1`, for which the cell viability in the assay on ES2 was 0.645; in the assay with TOV-21G it was 1.08.

Turning to `CC(C)(C)c1cc(O)ccc1O` [t-Butylhydroquinone (BHQ)], the cell viability with ES2 turned out to be 0.939; with TOV-21G, 1.11.

On to `COc1cc2nc(N3CCCN(C)CC3)nc(NC3CCN(Cc4ccccc4)CC3)c2cc1OC`, for which the cell viability was 0.42 in the assay on ES2 and 0.454 in the assay with TOV-21G.

In the case of `C[C@@H](N)[C@H]1CC[C@H](C(=O)Nc2ccncc2)CC1`, the cell viability with ES2 was 1.09 and 0.911; in the assay on TOV-21G it was 0.922 and 0.973.

For the compound `C#Cc1cccc(Nc2ncnc3cc(OCCOC)c(OCCOC)cc23)c1` [erlotinib], the cell viability in the assay with ES2 was found to be 0.7; in the assay on TOV-21G, 0.487.

In the case of `N=C(N)NC(=O)c1nc(Cl)c(N)nc1N` [Amiloride], the values for the cell viability with ES2 and with TOV-21G were 1.16 and 1.24, respectively.

As for `Cc1cc([N+](=O)[O-])ccc1NS(=O)(=O)c1cc(Cl)ccc1Cl`, the cell viability in the assay with ES2 stood at 0.894; in the assay on TOV-21G, 1.14.

Consider `Nc1cccc2c1CN(C1CCC(=O)NC1=O)C2=O` (configuration not stated) [lenalidomide], for which the cell viability is 0.928 in the assay with ES2 and 0.954 in the assay on TOV-21G.

As to `NC(=O)Nc1sc(-c2ccccc2)cc1C(N)=O` [IKK-2 inhibitor VI], the cell viability came to 0.555 in the assay with ES2 and 0.476 with TOV-21G.

In the case of `NC(=O)c1ccccc1` [Benzamide], the cell viability with ES2 turned out to be 0.902; in the assay on TOV-21G, 0.989.

Turning to `CNCc1ccc(-c2[nH]c3cc(F)cc4c3c2CCNC4=O)cc1`, the cell viability turned out to be 0.686 in the assay on ES2 and 0.746 in the assay with TOV-21G.

On to `CCN1/C(=C/C(C)=O)Sc2ccc(OC)cc21`, for which the cell viability came to 0.857 with ES2 and 1.01 with TOV-21G.

As to `CSCC[C@H](NC(=O)c1ccc(NC[C@@H](N)CS)cc1-c1ccccc1)C(=O)O`, the values for the cell viability with ES2 and in the assay with TOV-21G were 1.55 and 1, respectively.

On to `COC(=O)C[C@H](NC(=O)[C@H](C)NC(=O)[C@@H](NC(=O)OCc1ccccc1)C(C)C)C(=O)CF`, for which the cell viability in the assay with ES2 was 1.42; in the assay with TOV-21G, 1.16.

In the case of `CC(C)C[C@H](NC(=O)[C@H](Cc1ccccc1)NC(=O)c1cnccn1)B(O)O` [bortezomib], the cell viability in the assay with ES2 was found to be 0.302; with TOV-21G, 0.432.
